Compound activity deposited in PubChem by The Scripps Research Institute Molecular Screening Center.
TEAD-YAP inh – TEAD-YAP interaction inhibition, primary screen, TEAD-YAP interaction inhibitor project, luminescence, HEK-TIYL cells; TEAD-Gal4/YAP UAS-luciferase luminescence; AID 1259422, 2018; 640,000 compounds, 1.4% hits; inhibition, % at 9.12 µM; in the data active = inhibition above about 32%
FBW7 act – FBW7 E3 ligase activators, primary screen, biochemical, AlphaScreen, human. 650,000 compounds, 0.13% hits. AID 1259310, 2017. AlphaScreen FBW7–phospho-cyclin E peptide binding, activator screen. F-box/WD repeat-containing protein 7 (Homo sapiens), Q969H0. normalized activity (activation), % at 26.1 µM; in the data active = normalized activity above about 1.9%;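 also: purified mutant Fbw7 with reduced substrate affinity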
MITF inh – MITF inhibitors, primary screen, biochemical, AlphaScreen, human; AlphaScreen MITF homodimerization, bead proximity signal; AID 1259374, 2018; 650,000 compounds, 0.91% hits; inhibition, % at 2.6 µM; Microphthalmia-associated transcription factor (Homo sapiens), O75030; in the data active = inhibition above about 50%
GPR151 activ – activators of human GPR151, primary screen, cell-based, PathHunter beta-arrestin, luminescence | PathHunter beta-arrestin GPR151 cells | activation, % at 11.2 µM | 650,000 compounds, 1% hits | AID 1508602, 2020; in the data active = activation above about 4.9%
Target sequence (Q8TDV0 whole entry, looked up): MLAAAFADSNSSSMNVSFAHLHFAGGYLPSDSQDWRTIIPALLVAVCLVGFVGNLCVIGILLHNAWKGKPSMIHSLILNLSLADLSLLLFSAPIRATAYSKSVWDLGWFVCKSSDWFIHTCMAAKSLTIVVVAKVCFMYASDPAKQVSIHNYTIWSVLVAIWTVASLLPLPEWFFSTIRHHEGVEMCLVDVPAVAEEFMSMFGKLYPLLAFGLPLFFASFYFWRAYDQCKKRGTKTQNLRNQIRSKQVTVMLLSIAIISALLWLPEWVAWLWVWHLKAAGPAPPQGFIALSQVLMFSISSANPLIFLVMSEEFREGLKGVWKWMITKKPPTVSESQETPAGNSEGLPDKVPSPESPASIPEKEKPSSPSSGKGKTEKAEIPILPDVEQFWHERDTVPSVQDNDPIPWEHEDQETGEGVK
Of the large screens only hits and unclear results are named; the others gave an inactive call; ! = not active in a repeat. This is a sample that favours compounds with a hit; in the whole collection about 3.5% have one here.

COc1ccc(-c2cn3ccccc3n2)cc1Br	none
CC(C)N(CCNc1nc(Nc2cnccn2)nc2c1ncn2-c1ccsc1)C(C)C	TEAD-YAP inh 39
NC(=O)C1CCN(C(=O)CN(c2ccc(Cl)cc2)S(=O)(=O)c2ccccc2)CC1	none
CN(C)CCCN(C(=O)c1ccc(Br)s1)c1nc2c(F)cc(F)cc2s1	FBW7 act 3.2
CCCCNC(=O)CSCc1nc(-c2ccc(C)cc2)oc1C	none
CCOc1cc2c(cc1OCC)C1C(C(=O)N(CC)CC)c3ccccc3C(=O)N1CC2 (centres undefined)	TEAD-YAP inh 31.9
CS(=O)(=O)N(CC(=O)NCCC1=CCCCC1)c1ccc(F)c(Cl)c1	none
O=C(NCC1COc2ccccc2O1)c1cnc(N2CCN(c3ccccn3)CC2)c2ccccc12 (centres undefined)	TEAD-YAP inh 41
Nc1nnc(SCC(=O)NCCCCNC(=O)CSc2nnc(N)s2)s1	none
CSc1nnc(NC(=O)c2ccc(C(C)(C)C)cc2)s1	TEAD-YAP inh 32
CC(C)N(CCNc1ncnc2nc(Nc3ccncn3)[nH]c12)C(C)C	none
CCOc1ccccc1N1CCN(C(=O)c2cc(-c3cccc(C)c3)nc3ccccc23)CC1	TEAD-YAP inh 42
COc1cc(CN2CCN(c3ccc([N+](=O)[O-])cc3)CC2)cc([N+](=O)[O-])c1O	none
O=C(O)C1Nc2c(C(=O)N3CCOCC3)cccc2C2C=CCC12 (centres undefined)	MITF inh 57.5
CC(NC(=O)CN1CCN(c2cccc(Cl)c2)CC1)c1ccccc1 (centres undefined)	none
CC(=O)Nc1ccc(C)c(S(N)(=O)=O)c1	none
Cc1cc(C)c(S(=O)(=O)N(CC(=O)NCc2cccnc2)C2CCCCC2)c(C)c1	none
COc1ccc(-c2nnc3n2N(C(C)=O)C(c2ccccc2)=C(C(C)=O)S3)cc1	none
NC(=O)c1ccc(-c2csc3ccccc23)s1	none
NC(=O)c1ccccc1Nc1cc(NC(=O)Cc2ccc3ccccc3c2)ncc1C(F)(F)F	TEAD-YAP inh 93
COc1cc(C(=O)N/N=C(\C)c2ccccc2)cc(OC)c1OC	TEAD-YAP inh 61
O=C(Cc1ccc(F)cc1)NCCc1ccc(F)cc1	none
Clc1ccc(-n2ncc3c(NCCN4CCOCC4)ncnc32)cc1	TEAD-YAP inh 42.0
CCCC(=O)NCc1ccc(OC)cc1	none
COCCN=c1scc(-c2ccccc2)n1/N=C1\CCc2ccccc21	TEAD-YAP inh 72
O=C(Nc1nc(-c2ccc3ccccc3c2)cs1)c1cc(-c2ccccc2)nc2ccccc12	none
CC[C@@H]1NC(=O)[C@@H]2C[C@H](NC(=O)c3cccs3)CN2C1=O	none
CCC(C)NCCOc1ccccc1C (centres undefined)	none
CC1CCN(Cc2nnnn2CCCC(=O)NCC2CCN(Cc3ccccc3)C2)CC1 (centres undefined)	none
Nn1c(SCC(=O)NC2CCCc3ccccc32)nnc1C(F)(F)F (centres undefined)	TEAD-YAP inh 34.3
Cc1nc2c(C(=O)Nc3ccc(N4CCOCC4)cc3)snc2c(=O)[nH]1	TEAD-YAP inh 33
CC(=O)COc1nc2c(C(F)(F)F)cc(-c3ccc4c(c3)OCO4)nc2o1	none
COc1cc(CN2CCc3nnc(CCc4ccccc4)n3CC2)cc(OC)c1O	none
O=C1CN(S(=O)(=O)c2ccc3[nH]c4c(c3c2)CCCC4)c2ccccc2N1	TEAD-YAP inh 62
CC(NC(=O)/C(=C/c1ccc(-c2ccc(Cl)cc2)o1)NC(=O)c1ccc(Cl)cc1)c1ccccc1 (centres undefined)	none
COC(=O)c1cc2sccc2n1CC(=O)c1ccccc1	none
COc1ccc(C2CC(=O)n3c(nc4ccccc43)S2)cc1 (centres undefined)	TEAD-YAP inh 80
Nn1c(Cc2ccccc2F)nnc1SCc1cc(=O)oc2cc(O)c(O)cc12	MITF inh 95
Cc1ccc2nc(-c3ccc(NC(=O)CSc4ncn[nH]4)cc3)sc2c1	TEAD-YAP inh 73
CN(C)c1ccc(/C=C2\NC(=S)NC2=O)cc1[N+](=O)[O-]	MITF inh 71.4!
CCN1CCN(C(=O)c2cnn(-c3ncc4c(n3)-c3cc(OC)ccc3CC4)c2C)CC1	none
Cc1cc(C)c(S(=O)(=O)Nc2ccc3c(c2)CCCN3C(=O)C(C)C)cc1C	FBW7 act 2.0
COc1ccc(C(=O)CC2(O)C(=O)N(CC(N)=O)c3ccccc32)cc1[N+](=O)[O-] (centres undefined)	none
O=C(Nc1noc2ncccc12)c1ccccc1F	TEAD-YAP inh 83
CN1C(=O)CC(C(=O)Nc2cccc(C(=O)O)c2)SC1=Nc1cccc(Cl)c1 (centres undefined)	none
CCOC(=O)C1CCCN(CCC(=O)Nc2ccccc2)C1 (centres undefined)	none
O=C(Nc1nc(-c2ccccn2)cs1)C1CC1	none
CN(C)CCNC(=O)c1ccc(-c2cnc3c(Nc4ccc5[nH]ccc5c4)nccn23)cc1	TEAD-YAP inh 38.8
Cc1cccc(C)c1OCC(=O)N/N=C/c1ccccc1F	TEAD-YAP inh 36.7
CCN(CC)S(=O)(=O)/N=C/c1ccc(Cl)c(Cl)c1	none
COc1ccc(O)c(C2NN=C(c3ccccc3)S2)c1 (centres undefined)	TEAD-YAP inh 42
CC(C)(C)c1ccc(-c2csc(NC(=O)c3cc([N+](=O)[O-])ccc3Cl)n2)cc1	TEAD-YAP inh 43
CCn1c(SCC(=O)N2CCN(c3ccccc3)CC2)nnc1-c1ccccc1O	TEAD-YAP inh 34
Oc1ccc(Cl)cc1/C=N/Nc1nc2ccccc2s1	none
COc1ccc(CCNC(=O)CSc2ccc3nnc(-c4ccccc4)n3n2)cc1OC	FBW7 act 2.7
CCn1cnc2cc(NCc3cc(OC)c(OC)c(OC)c3)ccc21	TEAD-YAP inh 57.5
Cc1ccc(S(=O)(=O)/N=C2/NC(=O)/C(=C/c3cccc([N+](=O)[O-])c3)S2)cc1	none
CCn1c(Sc2ccc(C=O)cc2[N+](=O)[O-])nnc1-c1ccco1	none
COc1ccc(/C=C2\SC(=Nc3cccc(C)c3C)NC2=O)c(OC)c1	none
CCOc1cc(C2C(C(=O)OC)=CN(Cc3ccc(Cl)cc3)C=C2C(=O)OC)ccc1O	none
Cc1[nH]c2ccc(C(=O)NN)cc2c1C	TEAD-YAP inh 38
Cc1ccc(-c2cc(C(=O)N/N=C/c3cc(Br)ccc3O)n[nH]2)o1	TEAD-YAP inh 45
CCc1cccc(N(Cc2nnc3n2CCCCC3)C(=O)Nc2ccc(OC)cc2)c1	none
COc1ccccc1CC(=O)Nc1cc(OC)c(OC)cc1C(=O)O	none
CC[C@@]1(O)C(=O)OCc2c1cc1n(c2=O)Cc2cc3c(CN(C)C)c(O)ccc3nc2-1	MITF inh 67!
Cc1ccn2c(C(=O)NC(C)C)c(C)nc2c1	none
O=C(NC(=S)N1CCOCC1)c1cc(-c2ccco2)nc2ccccc12	none
Cc1ccc2oc(-c3cc(N)ccc3O)nc2c1	none
O=C(NC1CCCCC1)C(=O)NC1CCCCC1	none
CC1CCc2nc(NC(=O)c3ccc(S(=O)(=O)N(C)c4ccccc4)cc3)sc2C1 (centres undefined)	none
CCNC(=O)CCCc1nc(-c2ccccc2Cl)no1	TEAD-YAP inh 36
CCOC(=O)Nc1ccc2c(c1)N(C(=O)OCC)c1ccccc1CC2	TEAD-YAP inh 48.2
Cc1cc2nc(N3CCCN(Cc4c(C)nc5sccn45)CC3)nc(C)c2cc1C	TEAD-YAP inh 32
CCN1CCN(C(=O)C2CCN(Cc3cc(Br)c(O)c(OC)c3)CC2)CC1	none
CCNc1nc(NCC)n2c(SCC(=O)c3ccc(OC)cc3)nnc2n1	none
